High-throughput results deposited in PubChem by Buhrlage Lab, Dana-Farber Cancer Institute and Novartis Institutes for BioMedical Research (Cambridge, Mass).
A selection: hits, their analogues and other compounds. The true share with any hit is near 4.9%.
OTUD3 block = inhibitors of human OTUD3 deubiquitinase; AID 1645858, 2021; inhibition, % at 25 µM; OTU domain-containing protein 3 (Homo sapiens), Q5T2D3; 47,000 tested, 0.7% active; purified OTUD3, Ub-rhodamine fluorescence, 2 h
USP7 inh = inhibitors of human USP7 deubiquitinase; 47,000 tested, 0.3% active; purified USP7, Ub-rhodamine cleavage fluorescence; inhibition, % at 20 µM
UCHL1 inh = inhibitors of human UCHL1 deubiquitinase; Ubiquitin carboxyl-terminal hydrolase isozyme L1 (Homo sapiens), P09936; purified UCHL1, Ub-rhodamine cleavage fluorescence; inhibition, % at 20 µM; 47,000 tested, 0.2% active; AID 1645859, 2021
USP10 block = inhibitors of human USP10 deubiquitinase. 47,000 tested, 1.1% active. inhibition, % at 20 µM. purified USP10, Ub-rhodamine fluorescence, 60 min. Ubiquitin carboxyl-terminal hydrolase 10 (Homo sapiens), Q14694
USP8 block = inhibitors of human USP8 deubiquitinase; Ubiquitin carboxyl-terminal hydrolase 8 (Homo sapiens), P40818; purified USP8, Ub-rhodamine cleavage fluorescence, 30 min; inhibition, % at 20 µM; 47,000 tested, 4.2% active; AID 1645853, 2021
The depositor's hits bear a star. Rule as the data show it: active = inhibition above about 30%; inactive = the rest.

SMILES | OTUD3 block | USP7 inh | UCHL1 inh | USP10 block | USP8 block
CS(=O)(=O)N1C[C@H](OCc2ccccn2)[C@H]2COC[C@H]21 | 8.7 | 4.9 | 0.8 | 2.7 | -3.6
CCOc1ccc2[nH]c(=O)c(-c3nc4cc(C)ccn4c3NC(C)(C)C)cc2c1 | -66.6 | -3.5 | -2.2 | -5.0 | -50.7
COc1cc2c(=O)c(C(=O)c3ccc(F)cc3)cn(CC(=O)Nc3ccc(F)cc3)c2cc1OC | 3.3 | 6.6 | 2.5 | 22.3 | 5.9
O=C(Nc1cccc([N+](=O)[O-])c1)Nc1ccc2snnc2c1 | -0.8 | 83.7* | 68.2* | 56.0* | 95.1*
Cc1noc(C)c1CN1CCC(NC(=O)c2ccc3c(c2)OCO3)CC1 | -12.6 | -2.8 | -3.0 | -4.9 | -7.4
CC[C@@H]1CCC[C@H](C)CC[C@@H](O[C@@H]2O[C@@H](C)[C@@H](O)[C@@H](N)[C@H]2O)[C@H](CC)CCCNC1=O | 36.5* | 20.9 | 17.9 | 13.8 | 3.8
O=c1cc(CN2CCc3ccccc32)cc[nH]1 | -106.7 | -16.9 | -8.9 | -7.4 | 32.6*
COc1ccccc1C(=O)N[C@@H]1C[C@H]2Oc3ccccc3N[C@H]2[C@@H]1O | -15.8 | -1.9 | -1.2 | -1.8 | -12.1
O=S(=O)(NC1(c2ccccc2)CCC1)c1cccc(Br)c1 | -5.8 | 2.5 | 2.0 | 10.3 | 10.7
O=C(Cn1c(=O)c2ccccc2n(CC(=O)Nc2cc(Cl)cc(Cl)c2)c1=O)NCc1ccco1 | 11.9 | 1.5 | 0.1 | 34.7* | 50.4*
O=C(Nc1ccccc1F)NC1CCc2nc(C(F)(F)F)cn2C1 (stereo not drawn) | 5.0 | 3.4 | 0.4 | 1.0 | 7.2
CCC(=O)Nc1nc2cc(NC(=O)Nc3ccccc3Cl)ccc2s1 | -1.2 | 12.9 | 1.8 | 24.4 | 33.5*
Oc1ccc(Br)cc1CNc1ccc(F)cc1 | 8.0 | -80.3 | 6.1 | 7.5 | 84.6*
COc1ccccc1CNC(=O)c1cnc(Nc2ccccc2OC)c2ccccc12 | -2.2 | 2.5 | -2.1 | -3.1 | 7.3
Cc1sc(NC(=O)C2CCCCC2)nc1-c1ccccc1 | 6.0 | 5.7 | 4.5 | 8.4 | -14.5
Cn1cc(CN[C@H]2[C@H](O)[C@H](O)C[C@@H]2c2ccccc2)cn1 | -0.3 | 1.5 | -0.6 | 0.8 | 5.6
Cc1ccc(Cn2nc(C)cc2C(=O)Nc2cccc(C(F)(F)F)c2)cc1 | 17.5 | -1.3 | 10.8 | 10.9 | 20.7
O=C(CC1CCCC1)Nc1cc(F)c2nc(N3CCOCC3)ccc2c1 | 3.1 | -2.4 | -0.1 | -4.2 | 70.7*
CCOc1ccccc1NC(=O)Cn1c(=O)n(CCCC(=O)NCc2ccc(C)cc2)c(=O)c2sccc21 | 13.4 | 35.9* | 6.2 | 56.1* | 47.2*
CCC(C(=O)Nc1cc(=O)[nH]c2nc(-c3ccc(OC)cc3)nn12)c1ccccc1 (stereo not drawn) | -13.3 | 1.8 | -0.2 | 29.8 | 4.9
O=C(CSc1nnc(C2CC2)n1-c1ccccc1)c1ccc(F)c(F)c1 | 9.8 | -155.8 | 1.1 | 0.1 | 6.4
O=C(Nc1ccccn1)c1noc2c1CCc1sccc1-2 | -8.8 | -2.6 | -1.3 | 4.9 | 88.5*
O=C(c1cccs1)[C@@H]1[C@@H](C(=O)c2ccc3c(c2)OCO3)[C@]2(C(=O)Nc3ccccc32)[C@H]2C=Cc3ccccc3N12 | -42.6 | -0.9 | 1.2 | -0.6 | 37.6*
O=C(Cn1c(=O)c2ccccc2n(CC(=O)Nc2ccc(Br)cc2)c1=O)NCc1ccco1 | 15.1 | 5.2 | -0.2 | 23.0 | 44.1*
Cc1ccccc1-c1nc(NC(=O)COc2ccc(F)cc2)no1 | 2.3 | -0.8 | 0.7 | 3.6 | 1.6
Cc1ccc(CNC(=O)NC2CCN(c3ccccc3)C2=O)cc1 (stereo not drawn) | 16.0 | 9.4 | 2.9 | 5.7 | 31.8*
Cc1ccc(OCC(=O)OCc2cc(=O)n3cc(C)sc3n2)cc1 | -1.0 | -5.8 | -6.4 | -1.8 | -27.0
COc1ccc(C2CC(=O)C3=C(C2)Nc2ccc(C)cc2N(C(=O)c2ccccc2)C3c2ccc(F)cc2)cc1 (stereo not drawn) | -5.6 | 7.6 | 4.3 | 8.9 | 7.9
Cc1ccc(C(=O)c2cn(CC(=O)Nc3ccc(F)c(F)c3)c3ccc(F)cc3c2=O)cc1 | -40.0 | 18.6 | -3.1 | 12.4 | -10.4
